High-throughput results deposited in PubChem BioAssay by The Scripps Research Institute Molecular Screening Center.
Most compounds without a hit are left out; they make up all but 5.7% or so of the library.
ssDAF-12 act = activators of S. stercoralis DAF-12 nuclear receptor; HEK293 ssDAF-12/GRIP1 lit1-tk-luc reporter, luminescence; % of 3 µM dafachronic acid response; activation, % at 6.8 µM; actives 1% (n = 370,000);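 active means activation above the mean over all tested compounds plus 3 SD, cut at about 0.9% in these data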;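 further: 0% = DMSO-only wells and 100% = 3 µM delta7-dafachronic acid wells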
AHR act = human AHR activation. AHR-responsive luciferase reporter cells, luminescence. activation, % at 5 µM. actives 2.5% (n = 320,000). AID 2796; in the data active means activation above about 47%;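 further: 0% = vehicle wells and 100% = reference agonist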
hcDAF12 agonist = activates DAF-12 receptor from parasite H. contortus | HEK293 hcDAF-12 lit1-tk-luc reporter, luminescence; 0% DMSO, 100% Δ7-dafachronic acid | activation, % at 6.8 µM | actives 1.4% (n = 370,000);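 active means activation above the mean of all tested compounds plus 3 SD, cut at about 5.5% in these data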;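 further: 100% = response to 3 µM Δ7-dafachronic acid high control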
DAX1 inh-1 = inhibitors of human orphan nuclear receptor DAX1 (NR0B1). HEK293 Gal4-DAX1 luciferase reporter, luminescence. inhibition, % at 6.75 µM. actives 0.99% (n = 340,000). AID 504766;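 active means inhibition above the mean over all tested compounds plus 3 SD, cut at about 4.2% in these data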;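 further: 0% = DAX1-transfected cells with DMSO and 100% = empty-vector control cells with DMSO; inhibition shows as a rise in luminescence from relieved DAX1 repression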
Target sequence (P51843 207-470 limits assumed): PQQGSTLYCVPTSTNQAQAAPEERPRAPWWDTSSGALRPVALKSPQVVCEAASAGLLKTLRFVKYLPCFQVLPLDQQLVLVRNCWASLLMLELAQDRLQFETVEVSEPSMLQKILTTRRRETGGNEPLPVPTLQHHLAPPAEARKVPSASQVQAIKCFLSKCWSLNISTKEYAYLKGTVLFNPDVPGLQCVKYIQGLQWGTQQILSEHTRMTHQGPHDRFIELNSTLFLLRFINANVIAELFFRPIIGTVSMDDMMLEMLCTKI
hgDAF12 agonist = activates the H. glycines DAF-12 receptor ligand-binding domain; HEK293 GAL4-hgDAF12 UAS-luciferase reporter, agonist luminescence; normalized to butyrate control; activation, % at 6.8 µM; actives 1.8% (n = 370,000); AID 687014;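 active means activation above a cutoff set at the mean of all screened compounds plus 3 SD, cut at about 10% in these data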;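 further: 0% = DMSO wells and 100% = sodium butyrate wells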
DAX1 inh-2 = blocks DAX1 repression of SF-1 activated StAR promoter; actives 1.1% (n = 370,000); inhibition, % at 6.8 µM; HEK293T StAR-luciferase reporter, SF-1/DAX-1 repression relief;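 active means inhibition above the mean over all tested compounds plus 3 SD, cut at about 3.6% in these data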;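 further: 0% = DAX-1 cells with DMSO and 100% = cells lacking DAX-1 with DMSO; higher inhibition means more luminescence from relief of DAX-1 repression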
Active calls of the source: *.

How did O=C1Nc2ccc(Br)cc2/C1=C/C(=O)c1ccc2c(c1)OCO2 do in these assays?
ssDAF-12 act: -0.3; AHR act: 69.9*; hcDAF12 agonist: 1.4; DAX1 inh-1: 1.3; hgDAF12 agonist: 3.2; DAX1 inh-2: -0.5

Results for Cn1cncc1C#Cc1c(C=O)[nH]c2ccccc12 ?
ssDAF-12 act: -1.3; AHR act: 68.2*; hcDAF12 agonist: 0.1; DAX1 inh-1: -0.3; hgDAF12 agonist: -0.8; DAX1 inh-2: -0.7

What do the screens show for `O=C1c2nccnc2C(=O)N1Cc1ccccc1`?
ssDAF-12 act: -1.1; hcDAF12 agonist: -1.5; DAX1 inh-1: 0.1; hgDAF12 agonist: -2.5; DAX1 inh-2: -1.6

How did CC1=NN(c2ccccc2)C(=O)/C1=C\c1sccc1C do in these assays?
ssDAF-12 act: 1.7*; AHR act: 41.6; hcDAF12 agonist: 3.0; DAX1 inh-1: 1.2; hgDAF12 agonist: 1.6; DAX1 inh-2: 0.4

Results for COc1cccc(NC(=O)CSc2nc3n[nH]c(C)c3c(=N)n2-c2cccc(OC)c2)c1 ?
ssDAF-12 act: -1.3; AHR act: 18.5; hcDAF12 agonist: -2.1; DAX1 inh-1: -0.1; hgDAF12 agonist: -0.9; DAX1 inh-2: -0.6

Results for COc1ccc(C(CNC(=O)c2ccc(C)c(S(=O)(=O)N3CCOCC3)c2)N2CCCC2)cc1 (stereo not drawn) ?
ssDAF-12 act: -0.6; hcDAF12 agonist: 1.3; DAX1 inh-1: 0.7; hgDAF12 agonist: 1.2; DAX1 inh-2: 1.0

How did CC(C)OC(=O)c1cccnc1SCc1cc(=O)n2ccccc2n1 do in these assays?
ssDAF-12 act: 0.9; AHR act: 54.6*; hcDAF12 agonist: 2.3; DAX1 inh-1: -1.0; hgDAF12 agonist: 4.1; DAX1 inh-2: 0.1

How did Cc1csc(SC(C)C(=O)NCC2CCCCC2)n1 (stereo not drawn) do in these assays?
ssDAF-12 act: 1.0*; AHR act: -0.7; hcDAF12 agonist: 1.1; DAX1 inh-1: 0.6; hgDAF12 agonist: -0.7; DAX1 inh-2: -0.1

What do the screens show for `O=C(/C=C/c1ccc(Cl)cc1)NC(=S)Nc1ccccc1C(=O)O`?
ssDAF-12 act: -1.2; AHR act: 0.1; hcDAF12 agonist: 0.1; DAX1 inh-1: -1.4; hgDAF12 agonist: -3.7; DAX1 inh-2: -0.6

What do the screens show for `Cc1cc(C(=O)OC(C)C(=O)N2CCc3ccccc32)ccc1[N+](=O)[O-]` (stereo not drawn)?
ssDAF-12 act: 0.5; AHR act: 2.7; hcDAF12 agonist: 1.2; DAX1 inh-1: 0.2; hgDAF12 agonist: 1.4; DAX1 inh-2: -2.7

What do the screens show for `CC1CCCCC1NC(=O)CNC(=O)c1cccs1` (stereo not drawn)?
ssDAF-12 act: -0.5; AHR act: 1.8; hcDAF12 agonist: -0.9; DAX1 inh-1: -0.8; hgDAF12 agonist: 1.2; DAX1 inh-2: -0.7

How did Cc1[nH]n(-c2ccccc2)c(=O)c1C(c1cccc([N+](=O)[O-])c1)c1c(C)[nH]n(-c2ccccc2)c1=O do in these assays?
ssDAF-12 act: 0.8; AHR act: 15.6; hcDAF12 agonist: 6.7*; DAX1 inh-1: -0.4; hgDAF12 agonist: 3.5; DAX1 inh-2: -0.1

Results for Cc1cc(C)nc(N/N=C/c2ccccc2Cl)n1 ?
ssDAF-12 act: -1.3; AHR act: 8.3; hcDAF12 agonist: 0.9; hgDAF12 agonist: 4.3; DAX1 inh-2: 1.1

What do the screens show for `Cc1ccc(NC(=O)c2ccccc2Cl)c(Cl)c1`?
ssDAF-12 act: -0.4; AHR act: 15.9; hcDAF12 agonist: 0.6; DAX1 inh-1: 0.9; hgDAF12 agonist: 10.7*; DAX1 inh-2: 0.9

Results for COc1ccc2c(c1)C1=NN(/C(C)=C\C(C)=O)C(c3ccccc3)C1CC2 (stereo not drawn) ?
ssDAF-12 act: 0.2; AHR act: 83.5*; hcDAF12 agonist: 2.7; DAX1 inh-1: 0.2; hgDAF12 agonist: 1.7; DAX1 inh-2: -1.0

Results for COC(=O)c1cc(OCC(=O)Nc2ccc3c(c2)CCC3)cc(C(=O)OC)c1 ?
ssDAF-12 act: -1.3; AHR act: 1.8; hcDAF12 agonist: -0.9; DAX1 inh-1: -0.5; hgDAF12 agonist: 0.0; DAX1 inh-2: 1.9

Results for CCn1nc(C)c(/C=N\NC(=O)c2ccc3c(c2)OCO3)c1C ?
ssDAF-12 act: -0.9; AHR act: 73.5*; hcDAF12 agonist: 1.1; DAX1 inh-1: 2.5; hgDAF12 agonist: 9.2; DAX1 inh-2: 1.6
